# Assay results taken from PubChem BioAssay AID686971 (National Center for Advancing Translational Sciences (NCATS), 2013).
# Hit rate of the full screen: of about 360,000 compounds, about 7,500 (2.1%) were called active. Another 8% or so got no clear call; they are omitted. This is one part of a sample in which actives are shown more often than they occur. Values without a mark were called inactive. The call rests on the fitted dose curve; in most records, active means well fitted cell-killing curve with a large enough effect; inconclusive means small, poorly fitted or top-dose-only effect, or effect the other way, or another doubt; inactive means no such curve, though single readings can be large or run the other way.
# Assay: qHTS for induction of synthetic lethality in tumor cells producing 2HG: qHTS for the HT-1080-IDH1KD cell line;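 on activity, negative = toxicity: 0% = DMSO wells and -100% = cell-free medium wells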
# Details: HT-1080 IDH1 knockdown viability, ATP luminescence, 48 h; series mostly up to 46.1 µM; activity, negative = toxicity: at the top concentration
# Procedure, shortened: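 CellTiter-Glo luminescence after 48 h compound exposure at 37 degrees C of IDH1-knockdown HT-1080 cells in 5% FBS RPMI. %Activity scaled between DMSO wells and cell-free media wells, with curves fitted and assigned curve classes.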
# Potency means the concentration at half of the fitted maximal effect.
Structure (SMILES),Potency,"activity, negative = toxicity"
COc1ccccc1-n1nnnc1SCC(=O)NC(=O)Cc1ccccc1,–,0.816%
CC(=O)c1ccc(-c2cnc3c(NC=O)cc(-c4cccc(NS(C)(=O)=O)c4)cn23)cc1,8.2 µM (active),–
CC(=O)NC(c1ccccc1)c1nc(-c2cccc(C(C)C)c2)cs1 (stereo not given),–,-0.585%
C[C@H]1CN([C@@H](C)CO)C(=O)CCCn2nncc2CO[C@@H]1CN(C)S(=O)(=O)c1cccc(C#N)c1,–,4.1%
CCOC(=O)/C=C/C(=O)OCC(=O)NC(c1ccccc1)c1ccccc1,20.6 µM (active),–
COCCOC(=O)c1[nH]c2c(c1C)C(=O)CC(c1ccc(OC)cc1)C2 (stereo not given),–,-0.695%
CCc1nc2ccc(C(=O)N3CCN(S(=O)(=O)CC)CC3)cn2c1N(C=O)CCC(C)C,–,1.95%
CCC(C)CN1C(=O)CSCC1(C)C(=O)NCc1ccccc1 (stereo not given),–,24.8%
Cc1sc2ccccc2c1CNC[C@H]1O[C@@H](n2ccc(=O)[nH]c2=O)[C@H](O)[C@@H]1O,–,14.3%
COc1ccc(OCCC(=O)c2ccc(OC)cc2)cc1,20.6 µM (active),–
Nc1c(C(=O)NCc2ccccc2)nnn1Cc1cccc(Cl)c1,14.6 µM (active),–
CC1CCCCN1S(=O)(=O)c1ccc(C(=O)Nc2nnc(-c3cccs3)o2)cc1 (stereo not given),8.2 µM (active),–
CC(C)C1CC2=C(C(=O)OC(C)(C)O2)C(c2ccc(F)cc2)O1 (stereo not given),–,6.13%
CCCCCCn1c(=O)n2n(c1=O)C[C@]1(OC(=O)NCc3ccc(OC)c(OC)c3)CN(S(=O)(=O)c3ccc(C)cc3)C[C@]1(O)C2,–,-14.7%
CC(C)(C)C1CCC(=O)N2CCC[C@]2(c2ccccc2)C1 (stereo not given in full),–,9.93%
CC1(c2ccccc2)NC(=O)N(CC(=O)Nc2cc(Cl)ccc2N2CCOCC2)C1=O (stereo not given),–,-1.21%
OC[C@@H]1CN(Cc2ccc(-c3ccccc3)cc2)C[C@H](n2cnc3c(NC4CCCC4)ncnc32)O1,20.6 µM (active),–
CCCCC[C@H](C)N1C[C@@H](COCc2ccccc2)Oc2cc(N3CCC[C@@H]3CO)ccc2S1(=O)=O,–,6.19%
O=C(Nc1ccc2c(c1)OCCO2)C(C1CC1)N1CCC(Cc2ccccc2)CC1 (stereo not given),–,-22%
COc1c(C)cc(C(O)c2ncc(-c3cccc(C(F)(F)F)c3)[nH]2)cc1C (stereo not given),–,-15.2%
C=CCn1c(Cn2nnc3ccccc32)nnc1SCC(=O)N/N=C/c1cc(Br)cc(OC)c1O,–,6.3%
O=[N+]([O-])c1ccccc1S(=O)(=O)Nc1cccc2cccnc12,11.6 µM (active),–
O=C(NCc1ccccc1)C1c2ccccc2OCC(=O)N1C1CC1 (stereo not given),–,6.38%
Clc1ccc(-c2cc(C3CCNCC3)[nH]n2)c(Cl)c1,23.1 µM (active),–
CCC1(CC)Cc2ccccc2-c2nc(CCl)[nH]c(=O)c21,–,-20.6%

Structure (SMILES),Potency,"activity, negative = toxicity"
COc1ccc(C(C(=O)Nc2c(C)cccc2C)N2CCN(c3ccc(C)cc3)CC2)cc1 (stereo not given),–,14.1%
COc1ccc(C(=O)N2CC3(C)CC2CC(C)(C)C3)cc1OC (stereo not given),–,-4.16%
Cc1ccccc1NC(=O)CSc1nc2ccc(Nc3nc(N4CCOCC4)nc(N4CCOCC4)n3)cc2s1,–,-4.33%
Cc1ccc(S(=O)(=O)/N=C2\C=C(NS(=O)(=O)c3ccc(C)cc3)C(=O)c3ccccc32)cc1,–,-6.93%
c1ccc2c(c1)nnn2-c1ccncc1,–,-7.3%
Cc1ccc(-c2csc(-c3c[nH]c4ccccc34)n2)cc1,–,-7.85%
CCCCNC(=O)C1CCCNC1=O (stereo not given),–,5.05%
Cc1nnc(SC(C)C(=O)c2c[nH]c3ccccc23)n1C1CC1 (stereo not given),–,8.97%
CCN(CC)C(=O)N(CC)Cc1ccccc1,–,2.96%
COc1cccc(NC(=O)CN(C)C(=O)c2cc(Cl)nc3ccccc23)c1,–,-3.44%
COc1ccc(S(=O)(=O)N(C)C[C@H]2OCc3cnnn3CCCC(=O)N([C@H](C)CO)C[C@H]2C)cc1,–,-3.99%
CN(C)CCNC(=O)/C(=C/c1cccc([N+](=O)[O-])c1)NC(=O)c1ccccc1,–,12.4%
O=C(CCC(=O)Nc1ccccc1)N/N=C/c1ccccc1F,–,12.4%
COCOc1cccc(CN2CCC(C)(Oc3ccc(SC)cc3)C2)c1 (stereo not given),–,-8.36%
Cc1ccccc1N1C(=O)C2ON(c3ccccc3)C(c3ccncc3)C2C1=O (stereo not given),–,4.69%
C/C(=N\NC(=O)Cc1ccc(Cl)cc1)c1ccccn1,2.51 µM (active),–
O=C(C[C@H]1CC[C@H]2[C@@H](COC[C@H](O)CN2C(=O)c2ccccn2)O1)N1CCN(c2ccccc2)CC1,–,11.2%
CC[C@H]1CN2CCc3cc(OC)c(OC)cc3[C@@H]2C[C@@H]1C[C@H]1NCCc2cc(OC)c(OC)cc21,0.13 µM (active),–
CCOC(=O)N1CCN(C(=O)C[C@@H]2C[C@@]3(C(=O)OC)CCCCC=C3N(CCC3=CCCCC3)C2=O)CC1,–,-21.7%
O=C(Nc1ccc(F)cc1)Nc1nnc([C@H]2C[C@H](O)[C@@H](CO)O2)s1,–,-1.05%
CC1(Oc2cccc(F)c2)CCN(Cc2ccccc2OC(F)F)C1 (stereo not given),–,15.1%
Cc1ccc([C@@H]2CC(=O)[C@@H]3CN(S(=O)(=O)c4ccc(C)cc4)[C@H](c4ccccc4F)C[C@@H]3N2S(=O)(=O)c2ccc(Cl)cc2)cc1,–,4.32%
C[C@H]1CN([C@@H](C)CO)C(=O)CCCn2cc(nn2)CO[C@@H]1CN(C)S(=O)(=O)c1ccc(-c2ccccc2)cc1,–,3.42%
CC(=O)NN1C(=O)c2ccccc2NC1c1ccccc1 (stereo not given),–,5.4%
CCc1nc2c(OCCOc3ccccc3)cccn2c1N(C)C(=O)c1cccs1,–,5.52%
